In all, about 360,000 compounds went through this assay and about 16,000 (4.4%) were called active. Another 9% or so got no clear call; they are omitted. The sample holds actives, similar compounds and a random draw of the others, so the mix is not that of the screen. Unmarked numbers belong to inactive results. The call rests on the fitted dose curve; in most records, active means well fitted inhibition curve with a large enough effect; inconclusive means small, poorly fitted or top-dose-only effect; inactive means no such curve, though single readings can be large or run the other way.
biological target: Bromodomain adjacent to zinc finger domain protein 2B (Homo sapiens) (UniProt Q9UIF8); experiment: qHTS Assay for Inhibitors of BAZ2B; conditions: AlphaScreen BAZ2B-H3K14Ac peptide displacement; series mostly up to 114 µM; activity change, negative = inhibition: at the top concentration; further: nearly all actives have a fitted effect of over 60% in size
Sequence (Q9UIF8 whole entry, looked up, the tested form may be a part): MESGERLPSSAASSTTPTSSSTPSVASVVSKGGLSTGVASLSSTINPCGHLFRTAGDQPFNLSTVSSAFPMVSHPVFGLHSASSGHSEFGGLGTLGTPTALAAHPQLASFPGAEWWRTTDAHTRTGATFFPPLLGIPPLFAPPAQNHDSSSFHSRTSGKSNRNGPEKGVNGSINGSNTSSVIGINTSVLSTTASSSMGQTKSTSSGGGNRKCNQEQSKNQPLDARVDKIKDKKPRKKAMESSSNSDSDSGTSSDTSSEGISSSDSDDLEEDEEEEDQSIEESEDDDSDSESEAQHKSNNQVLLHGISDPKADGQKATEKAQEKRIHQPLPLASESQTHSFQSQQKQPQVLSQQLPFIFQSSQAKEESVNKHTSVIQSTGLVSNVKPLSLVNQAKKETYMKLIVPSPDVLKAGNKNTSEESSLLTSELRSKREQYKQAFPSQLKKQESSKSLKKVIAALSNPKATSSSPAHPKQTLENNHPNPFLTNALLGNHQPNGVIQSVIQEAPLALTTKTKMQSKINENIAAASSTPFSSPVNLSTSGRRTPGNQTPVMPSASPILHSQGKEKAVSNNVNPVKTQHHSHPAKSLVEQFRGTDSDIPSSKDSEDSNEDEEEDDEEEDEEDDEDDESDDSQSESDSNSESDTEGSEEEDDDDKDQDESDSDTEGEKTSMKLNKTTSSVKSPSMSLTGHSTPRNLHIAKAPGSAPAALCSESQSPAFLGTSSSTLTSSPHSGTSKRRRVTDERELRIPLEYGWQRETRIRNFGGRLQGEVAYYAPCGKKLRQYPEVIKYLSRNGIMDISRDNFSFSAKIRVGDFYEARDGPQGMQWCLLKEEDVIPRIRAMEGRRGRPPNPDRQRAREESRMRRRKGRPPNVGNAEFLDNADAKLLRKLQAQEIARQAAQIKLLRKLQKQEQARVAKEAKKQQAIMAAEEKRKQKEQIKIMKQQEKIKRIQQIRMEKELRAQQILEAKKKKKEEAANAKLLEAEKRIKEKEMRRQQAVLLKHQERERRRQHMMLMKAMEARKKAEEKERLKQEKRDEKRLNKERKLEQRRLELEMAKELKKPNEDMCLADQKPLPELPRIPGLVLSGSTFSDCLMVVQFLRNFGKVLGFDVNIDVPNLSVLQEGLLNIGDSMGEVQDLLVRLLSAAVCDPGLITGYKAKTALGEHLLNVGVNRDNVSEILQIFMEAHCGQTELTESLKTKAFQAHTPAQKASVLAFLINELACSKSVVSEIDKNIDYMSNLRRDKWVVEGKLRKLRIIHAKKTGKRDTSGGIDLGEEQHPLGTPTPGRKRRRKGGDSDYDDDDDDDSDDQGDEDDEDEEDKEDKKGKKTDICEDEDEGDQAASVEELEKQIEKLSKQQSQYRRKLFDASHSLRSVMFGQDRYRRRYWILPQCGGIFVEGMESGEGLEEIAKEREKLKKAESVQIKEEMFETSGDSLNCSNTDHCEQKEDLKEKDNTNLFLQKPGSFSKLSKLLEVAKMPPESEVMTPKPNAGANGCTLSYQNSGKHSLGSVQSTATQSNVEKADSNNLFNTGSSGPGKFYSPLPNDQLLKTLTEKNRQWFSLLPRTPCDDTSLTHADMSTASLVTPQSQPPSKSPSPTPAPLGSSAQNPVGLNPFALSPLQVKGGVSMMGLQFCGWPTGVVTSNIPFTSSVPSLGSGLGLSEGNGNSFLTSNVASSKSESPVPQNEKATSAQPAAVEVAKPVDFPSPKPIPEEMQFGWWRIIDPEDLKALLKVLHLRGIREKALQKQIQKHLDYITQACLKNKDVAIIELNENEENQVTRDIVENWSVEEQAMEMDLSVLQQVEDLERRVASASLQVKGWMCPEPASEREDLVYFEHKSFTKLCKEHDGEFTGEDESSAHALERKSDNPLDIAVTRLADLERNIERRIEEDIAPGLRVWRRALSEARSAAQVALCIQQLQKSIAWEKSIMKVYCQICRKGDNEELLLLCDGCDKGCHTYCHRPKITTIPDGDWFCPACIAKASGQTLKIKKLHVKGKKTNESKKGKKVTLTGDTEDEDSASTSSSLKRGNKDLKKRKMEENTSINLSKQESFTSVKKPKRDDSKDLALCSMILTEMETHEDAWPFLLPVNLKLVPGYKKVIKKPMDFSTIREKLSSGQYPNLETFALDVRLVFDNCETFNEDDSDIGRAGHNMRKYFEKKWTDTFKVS
Procedure, shortened: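 Compounds, titrated to a top concentration of 110 uM, were incubated 30 min at room temperature with preformed BAZ2B/acetyl-K14 H3 peptide complex (50 nM each). Proximity signal was measured by AlphaScreen after 20 min with beads.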
On the % scale 0 is the no-effect control and ±100 the full control effect; potency means the concentration at half of the fitted maximal effect.

Row | SMILES | activity change, negative = inhibition | Potency
1 | C=CCN(CC=C)CCOc1ccccc1[N+](=O)[O-] |  | 39.8 µM (active)
2 | COC(=O)C1=C(C)N(C(C)c2ccccc2)C(=O)/C1=C\c1ccco1 (configuration not stated) |  | 20 µM (active)
3 | Cc1ccc2c(=O)cc(C(=O)Nc3sc4c(c3C(=O)NCc3cccnc3)CCCC4)oc2c1 | -18.1% | 
4 | COC(=O)/C(NC(C)=O)=C(\C)c1ccc(Cl)cc1 | 9.22% | 
5 | Cc1ccc(CCNC(=O)Cn2c(-c3cccs3)cc3cc(F)ccc32)cc1 | -8.55% | 
6 | O=C(COc1ccccc1Cl)Nc1ccc2nc(SCC(=O)N3CCCC3)sc2c1 | -8.22% | 
7 | O=C(Cn1c(=O)nc(-c2ccccc2)c2cc(Cl)ccc21)NCc1ccc(Cl)cc1 | -12.4% | 
8 | Cc1ccn2c(=O)nc(SCC(=O)NCc3ccc4c(c3)OCO4)nc2c1 |  | 56.2 µM (active)
9 | Cc1oc(C)c2c(=O)cc(-c3ccc4c(c3)OCO4)cc(OC(=O)c3ccc(Cl)cc3)c12 | -15.3% | 
10 | CC1(C)CC(=O)C(N=Nc2ccc(S(=O)(=O)N3CCCCCC3)cc2)=C(O)C1 | -3.64% | 
11 | Cc1cccc(C)c1-n1c(C)cc(/C=C2\C(=O)NN(c3ccccc3)C2=O)c1C |  | 14.1 µM (active)
12 | Cc1ccc(C)c(CN2C(=O)c3ccccc3S(=O)c3ccc(C(=O)N4CCOCC4)cc32)c1 (configuration not stated) | -12.7% | 
13 | Fc1ccc(N2CCN(Cc3cnc(Oc4ccc(Br)cc4)s3)CC2)cc1 | -9.51% | 
14 | CC(=O)N1CCCc2cc(S(=O)(=O)Nc3ccc(Cl)cc3F)ccc21 | -5.37% | 
15 | COCCNC(=S)N/N=C/c1c(C)[nH]c2ccccc12 | -32.2% | 
16 | Cc1ccc(OCCn2c(CNc3ccccc3C)nc3ccccc32)cc1 | -26.1% | 
17 | CCOC(=O)c1cccc(NS(=O)(=O)c2cc(-c3cnc(C)o3)ccc2OC)c1 | -8.57% | 
18 | CCc1nc(-c2cc(S(=O)(=O)N3CCN(c4ccc(OC)cc4)CC3)ccc2OC)no1 | -33.9% | 
19 | CC1(C)N=C(SCc2ccccc2Cl)c2ccccc2N1 | 162% [at 57.1 µM] | 
20 | Cc1cc(N2CCN(S(=O)(=O)c3ccc(C)c(C)c3)CC2)c2ccccc2n1 | -35.4% | 
21 | Cc1c(NS(=O)(=O)c2ccc(NC3CCCC3)c([N+](=O)[O-])c2)c(=O)n(-c2ccccc2)n1C | -27.8% | 
22 | Cc1cc(NC(=O)CSc2ncc(C(=O)Nc3ccc(Cl)cc3)c(=O)n2C)no1 | -6.81% | 
23 | O=C(Cc1ccc(S(=O)(=O)N2CCCC2)s1)NC1CCCCCC1 |  | 50.1 µM (active)
24 | O=C(CSc1ccccc1)Nc1ccc(C(=O)Nc2cccc(O)c2)cc1 | 3.89% | 
25 | O=C(C1=C(O)C(=O)N(CCOCCO)C1c1ccccn1)c1cccs1 (configuration not stated) |  | 50.1 µM (active)

Row | SMILES | activity change, negative = inhibition | Potency
26 | CC(C)(C)C1CCc2c(sc(NC(=O)c3ccccc3F)c2C(=O)N2CCCCC2)C1 (configuration not stated) | 1.75% | 
27 | Cc1ccc(NC2=NC(c3ccccc3)n3c(nc(C)cc3=O)N2)cc1 (configuration not stated) | 12.2% | 
28 | Cc1ccc(-n2c(C)cc(/C=N\NC(=O)CC(=O)NC(C)C)c2C)cc1 | -37.5% | 
29 | CCOC(=O)Cn1c(=O)n(-c2ccccc2OC)c2nc(-c3cccc(F)c3)nc(C(N)=O)c21 | -12.6% | 
30 | COc1ccccc1C(=O)Nc1c(C(=O)N(C)Cc2ccccc2)sc2nc(C)c(Cl)c(C)c12 | -26% | 
31 | CC(=O)n1c(C=Nc2ccccc2)c(O)c2ccccc21 | 34.9% | 
32 | CCOc1ccc(C(=O)Nc2nccs2)cc1[N+](=O)[O-] | 6.29% | 
33 | CCOC(=O)c1[nH]c2c(c1-c1ccccc1)C(=O)CC(c1ccc(Cl)cc1)C2 (configuration not stated) | 3.42% | 
34 | CCC(C(=O)Nc1cc(OC)ccc1OC)n1c(=O)c(C(F)(F)F)nc2ccccc21 (configuration not stated) | -1.26% | 
35 | Cc1ccc(CNC(=O)CSC2=Nc3ccccc3C3=NC(C)C(=O)N23)cc1 (configuration not stated) | -9.55% | 
36 | Cc1cccc(NC(=O)N2CCC(CN3CCc4ccccc4C3)CC2)c1C | -0.909% | 
37 | CCN1CCN(c2ncc3c(n2)CC(c2ccccc2O)CC3=O)CC1 (configuration not stated) | -3.34% | 
38 | COc1ccc(CNc2nc(-c3ccc(Cl)cc3)nn2C(=O)c2ccccc2)cc1 | 8.67% | 
39 | CCCCN(CC)CCCNC(=O)Cn1ncc2c([nH]c3ccc(C)cc32)c1=O | 2.67% [at 57.1 µM] | 
40 | CCOCCCNc1nc(-c2ccccc2)nc2ccccc12 | 6.2% | 
41 | O=C(CC(c1cccs1)N1Cc2ccccc2C1=O)Nc1ccc(F)c(F)c1 (configuration not stated) | 5.65% | 
42 | COc1cccc(CNC(=O)Cn2ncn3c(cc4ccccc43)c2=O)c1 | 2.55% | 
43 | Cc1c2cnn(-c3ccccc3)c(=O)c2c(C)n1C(C)C(=O)Nc1ccc(Br)cc1F (configuration not stated) | -11.3% | 
44 | CCOC(=O)c1ccc(NC(=O)CCS(=O)(=O)c2ccc(C)cc2)cc1 | 6.69% [at 57.1 µM] | 
45 | CC(C)(C)NC(=O)COC(=O)c1cc(Cl)ccc1[N+](=O)[O-] | -36.3% | 
46 | Cc1nc2nc(SCC(=O)NC3CCC(C)CC3)nn2c(C)c1Cc1ccccc1Cl (configuration not stated) | -13.3% | 
47 | Cc1cc(C(=O)NNC(=O)c2ccccc2O)c(C)o1 | -5.59% | 
48 | COc1ccc(Cl)cc1S(=O)(=O)N1CCN(CC(=O)C(C)(C)C)CC1 | 10.4% | 
49 | O=c1[nH]n2c(=O)c3c([nH]c2c1N=Nc1ccccc1)CCC3 |  | 39.8 µM (active)
50 | CCOc1ccccc1NC(=O)Cn1nnc(C(=O)NCc2cccs2)c1N | -12.9% | 

Row | SMILES | activity change, negative = inhibition | Potency
51 | CC(C)(C)c1ccc(OC2=CS(=O)(=O)c3ccccc32)cc1 | 3.61% | 
52 | CC(C)c1ccc(Nc2nnc(SCC(=O)c3nnc(-c4ccccc4)o3)s2)cc1 |  | 35.5 µM (active)
53 | Cc1ccc2nc(-c3ccc(Br)cc3)cn2c1 | -16% | 
54 | CCOC(=O)CCCNC(=O)COC(=O)/C=C/c1ccc2c(c1)OCO2 | -8.04% | 
55 | Cc1cc(C)c2c(-c3ccc(F)cc3)c(C#N)c(=O)n(C)c2n1 | -1.61% | 
56 | Cc1cc2c(cc1C)C(c1cccc(OC(C)C)c1)CC(=O)N2 (configuration not stated) | -1.89% | 
57 | CC(=O)Nc1ccc(NC(=O)CCCc2nc(-c3ccc(C(C)(C)C)cc3)no2)cc1 | -13.7% | 
58 | Cc1oc2cc([N+](=O)[O-])c(O)c([N+](=O)[O-])c2c1C(=O)c1ccc(Br)cc1 |  | 35.5 µM (active)
59 | O=S(=O)(Cc1cc(Cl)nc(-c2cccnc2)n1)c1ccccc1 | 11% | 
60 | CC(C)NC(=S)NN=C1CCCCCCCCCCC1 |  | 35.5 µM (active)
61 | O=C1Cc2cc(S(=O)(=O)Nc3ccc(OC(F)(F)F)cc3)cc3c2N1CCC3 | 1.13% | 
62 | COc1cccc(-c2nc(S(=O)(=O)c3ccc(C)cc3)c(NCc3ccccc3)o2)c1 | 17.1% | 
63 | Cc1ccc(C(=O)Nc2c(C(=O)NC(C)(C)C)oc3ccccc23)cc1 | 11% [at 57.1 µM] | 
64 | O=C(CCn1c(=O)c2sccc2n(Cc2ccc(F)cc2)c1=O)NCc1ccc2c(c1)OCO2 | -21.3% | 
65 | COc1ccccc1NC(=O)CSc1oc(-c2ccco2)nc1S(=O)(=O)c1ccc(Br)cc1 | -18.6% | 
66 | CCCCCCC(=O)Nc1nc(C)c(-c2csc(Nc3cccc(OC)c3)n2)s1 |  | 50.1 µM (active)
67 | O=C(CSc1n[nH]c(-c2ccccc2)n1)N1CCCCC1 | 6.63% | 
68 | CCn1c2ccccc2c2cc(NC(=O)COC(=O)c3ccccc3Br)ccc21 | -36.9% | 
69 | COc1ccc(-n2c(=O)c3c(c4cc(OC)ccc4n3C)n(Cc3cccc(C)c3)c2=O)cc1 | -4.31% | 
70 | CCc1c(C)nc(N2CCN(Cc3ccccc3)CC2)[nH]c1=O | 0.116% | 
71 | CC(=O)c1ccc(NC(=O)CSc2c(C(C)C)cnc3c2c(=O)n(C)c(=O)n3C)cc1 | 4.33% | 
72 | COc1ccc(/C=C2/C(=O)N(c3ccccc3)N=C2C)c(OC)c1 |  | 11.2 µM (active)
73 | COc1ccc2oc(=N)c(C(=O)Nc3ccc(Br)cc3)cc2c1 | -3.61% | 
74 | COCCNCCOCCOc1cccc(OC)c1 | -19% | 
75 | O=C(NCc1cccnc1)C(=O)Nc1nc(-c2ccccc2)cs1 | -7.21% | 

Row | SMILES | activity change, negative = inhibition | Potency
76 | CC(C)(C)NC(=O)CSc1nc(-c2ccc(F)cc2)cc(C(F)(F)F)n1 | -4.35% | 
77 | CCOC(=O)C1CCCCN1Cc1ccc(OC)c(OC)c1OC (configuration not stated) |  | 31.6 µM (active)
78 | COc1ccc(-c2nn(-c3ccccc3)cc2/C=C\C(=O)N2CCOCC2)cc1[N+](=O)[O-] | 3.98% | 
79 | CCc1ccc(CNC(=O)c2cc3c(=O)n(CC)c4ccccc4c3s2)cc1 | -8.35% | 
80 | O=C(c1ccc(CS(=O)(=O)c2ccccc2)o1)N1CCN(c2ccccc2)CC1 |  | 56.2 µM (active)
81 | OC(c1nnc(-c2ccccc2)o1)c1cccs1 (configuration not stated) | -17.5% | 
82 | CCCS(=O)(=O)Nc1cccc(-c2cn3ccsc3n2)c1 | 3.8% | 
83 | CCOc1cc(/C=N/NC(=O)CN2CCCCC2)ccc1O |  | 56.2 µM (active)
84 | COc1cccc(C(=O)NC(=O)Nc2ccc(-c3cc(C(F)(F)F)nn3-c3ccccc3)cc2)c1 | -9.64% | 
85 | COc1ccccc1Nc1nc(N)nc(CSC(=S)N2CCOCC2)n1 | -23.7% | 
86 | CCCN1CCc2nc(N3CCN(C)CC3)ncc2C1 | 3.12% | 
87 | COc1ccc(N2CCN(Cc3nnc(-c4ccccc4)o3)CC2)cc1 | -35.9% | 
88 | COc1ccc(OC)c(-n2nnc(-c3nc(-c4cc(OC)c(OC)c(OC)c4)no3)c2C)c1 | -2.45% | 
89 | O=C1/C(=C\c2ccccc2Cl)SC(=S)N1CCC(=O)N1CCCc2ccccc21 | -33.1% | 
90 | CS(=O)(=O)C1=NN2C(=N)/C(=C\c3ccc(OCCOc4ccccc4)cc3)C(=O)N=C2S1 |  | 50.1 µM (active)
91 | COc1ccc(N2CCN(C(=O)C3CCN(C(=O)c4ccccc4Cl)CC3)CC2)cc1 | 1.59% | 
92 | CC1CCN(S(=O)(=O)c2ccc3c(ccn3CCC(=O)NCc3ccc(N(C)C)cc3)c2)CC1 |  | 28.2 µM (active)
93 | COc1ccc(C2C(C(C)=O)=C(O)C(=O)N2CCc2c[nH]c3ccccc23)cc1 (configuration not stated) |  | 56.2 µM (active)
94 | C=CCNC(=O)c1csc(-c2ccccc2)n1 | -24.1% | 
95 | S=C(c1ccccc1)N1CCCC1 | 5.22% | 
96 | CC1CCC2CCCCC2N1C(=O)c1cc([N+](=O)[O-])cc([N+](=O)[O-])c1 (configuration not stated) |  | 50.1 µM (active)
97 | CCOCCCNC(=O)c1c(NC(=O)c2nc(SC)ncc2Cl)sc2c1CCCC2 | -6% | 

From PubChem BioAssay AID504333 (National Center for Advancing Translational Sciences (NCATS), 2011)
